From PubChem BioAssay
PHOSPHO1 inh – PubChem AID 1565; Phosphoethanolamine/phosphocholine phosphatase (Homo sapiens), Q8TCT1; recombinant PHOSPHO1, absorbance phosphatase assay; inhibition, % at 13.3 µM; 290,000 compounds, 1.1% hits; in the data active = inhibition above about 60%
Target sequence (Q8TCT1 whole entry, looked up): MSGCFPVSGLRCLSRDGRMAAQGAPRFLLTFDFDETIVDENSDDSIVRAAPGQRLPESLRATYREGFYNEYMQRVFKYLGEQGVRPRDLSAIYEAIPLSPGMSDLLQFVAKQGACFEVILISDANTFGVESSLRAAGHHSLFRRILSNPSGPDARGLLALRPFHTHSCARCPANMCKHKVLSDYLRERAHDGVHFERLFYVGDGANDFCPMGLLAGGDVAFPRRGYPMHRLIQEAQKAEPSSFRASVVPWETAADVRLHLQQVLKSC
A3A deaminase – APOBEC3A ssDNA deaminase inhibitors, primary screen, selectivity assay for APOBEC3G inhibitor project, biochemical, FAM/TAMRA oligo cleavage fluorescence. DNA dC->dU-editing enzyme APOBEC-3A (Homo sapiens), P31941. 330,000 compounds, 0.41% hits. inhibition, % at 20 µM. AID 493011, 2011. recombinant A3A, FAM/TAMRA ssDNA deamination fluorescence;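 active = at least 40% inhibition at 20 µM here, with at most 30% in a related deaminase screen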;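 also: plate controls were A3A with DMSO for no effect and wells lacking A3A enzyme for full effect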
Target sequence (P31941 whole entry, looked up): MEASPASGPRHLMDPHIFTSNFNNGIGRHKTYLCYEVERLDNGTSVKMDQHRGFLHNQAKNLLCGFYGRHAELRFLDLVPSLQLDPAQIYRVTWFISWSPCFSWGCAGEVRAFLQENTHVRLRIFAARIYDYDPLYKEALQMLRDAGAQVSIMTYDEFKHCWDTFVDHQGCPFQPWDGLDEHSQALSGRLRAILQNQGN
esBAF inh – Bmi1 luciferase reporter increase in mESCs, primary screen, esBAF inhibitor project, mouse ES cells, Bmi1 luciferase knock-in, single point. 24 h; 100% = twice the neutral-well signal. reporter increase, % at 12.5 µM. 350,000 compounds, 2% hits. AID 602393, 2012; in the data active = activation above about 40%; inconclusive = no clear call, values can overlap the other calls;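 also: 0% = median of the plate's neutral control wells and 100% = double that signal; a rise in the Bmi1 reporter signal indicates esBAF inhibition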
Wnt act – Wnt/beta-catenin pathway activators, primary screen, cell-based, plate reader, single point; activation, % at 9.35 µM; 300,000 compounds, 1.2% hits; Wnt/beta-catenin reporter cell assay, activator; in the data active = activation above about 30%, passing the limit was not always enough; inconclusive = no clear call, values can overlap the other calls;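 also: 0% = neutral control wells and 100% = positive control wells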
A3G deaminase – APOBEC3G DNA deaminase inhibitors, primary screen, biochemical, fluorescence, single-stranded DNA substrate, uHTS; DNA dC->dU-editing enzyme APOBEC-3G (Homo sapiens), Q9HC16; inhibition, % at 20 µM; recombinant A3G, ssDNA deamination FAM/TAMRA fluorescence; 330,000 compounds, 0.28% hits;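 active = inhibition of at least 40% at 20 µM, with no more than 30% in the related APOBEC3A deaminase screen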;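 also: plate controls were DMSO wells with A3G for no effect and wells lacking A3G enzyme for full effect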
MITF TRPM1 HTS – activators of MITF-driven TRPM1 promoter reporter, primary screen, cell-based, SK-MEL-5, luciferase, single point; activation, % at 12.5 µM; SK-MEL-5 TRPM1-promoter luciferase, 24 h; % of positive control, neutral wells = 0; 300,000 compounds, 0.75% hits;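 active = mean activation of at least 80% with every replicate also reaching 80%; inconclusive = mean reaches 80% but some replicate falls short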;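 also: 0% = neutral control wells and 100% = parthenolide positive control wells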
An asterisk follows results filed as active. Hits are enriched below; roughly 3.6% of the tested compounds scored in any of these assays.

Results for COc1ccc2[nH]c3c(=O)n(CCCCC(=O)NCCN4CCCC4)c(=S)[nH]c3c2c1 ?
PHOSPHO1 inh: 102*; A3A deaminase: -11; esBAF inh: -1; Wnt act: -1; A3G deaminase: 40; MITF TRPM1 HTS: 8

How did CCCNC(=O)N(C)C[C@@H]1Oc2cc(C#CCOC)ccc2S(=O)(=O)N([C@@H](C)CO)C[C@@H]1C do in these assays?
esBAF inh: -1

What do the screens show for `COc1cccc(NC(=O)Cn2nnc(C(=O)Nc3ccccc3)c2N)c1`?
PHOSPHO1 inh: 21; A3A deaminase: -1; A3G deaminase: -6

How did COCCn1c(-c2ccco2)csc1=Nc1cccnc1 do in these assays?
PHOSPHO1 inh: 98*; A3A deaminase: 1; Wnt act: 0; A3G deaminase: -4; MITF TRPM1 HTS: -19

Results for COc1ccc(C(=O)Nc2nc3ccccc3[nH]2)cc1S(=O)(=O)N1CCCC1 ?
PHOSPHO1 inh: 16; A3A deaminase: 0; esBAF inh: 45*; Wnt act: 5; A3G deaminase: 12; MITF TRPM1 HTS: 10

What do the screens show for `CCC(=O)c1ccc(O)cc1`?
PHOSPHO1 inh: 6; A3A deaminase: -3; esBAF inh: -3; Wnt act: 2; A3G deaminase: -6; MITF TRPM1 HTS: 0

Results for CCC(C)(C)c1nnc(NC(=O)c2ccc([N+](=O)[O-])cc2)s1 ?
PHOSPHO1 inh: 1; A3A deaminase: 2; esBAF inh: 48*; Wnt act: 4; A3G deaminase: 4; MITF TRPM1 HTS: 67

What do the screens show for `CC(C)C[C@H](NC(=O)C1CC(=O)N(c2ccc3c(c2)OCO3)C1)C(=O)NC1CCCC1` (stereo partly specified)?
PHOSPHO1 inh: 70*; A3A deaminase: -1; esBAF inh: -10; Wnt act: 0; A3G deaminase: -5; MITF TRPM1 HTS: 3

How did CC(C)OC(=O)c1cccc(NC(=O)c2ccccc2)c1 do in these assays?
PHOSPHO1 inh: 3; A3A deaminase: -3; Wnt act: inconclusive; A3G deaminase: -4; MITF TRPM1 HTS: 83*

How did Cc1cn(CCC(=O)Nc2ccccc2N2CCOCC2)c2ccccc12 do in these assays?
PHOSPHO1 inh: 1; A3A deaminase: -1; Wnt act: -2; A3G deaminase: -3

What do the screens show for `O=C(N[C@@H]1CC[C@@H](CCn2cc(C3CCCCC3)nn2)O[C@@H]1CO)c1cccnc1`?
esBAF inh: -1

What do the screens show for `CC(=O)N1[C@@H]2Cn3c(cccc3=O)[C@H]1[C@@H](C(=O)N1CCc3ccccc3C1)[C@@H]2CO`?
esBAF inh: -1

Results for COC(=O)c1c(-c2ccccc2)c[nH]c1C ?
PHOSPHO1 inh: 8; A3A deaminase: 2; esBAF inh: 51*; Wnt act: 24; A3G deaminase: -1; MITF TRPM1 HTS: 59

What do the screens show for `Clc1ccsc1-c1ccc2ccccc2n1`?
PHOSPHO1 inh: 11; A3A deaminase: 1; esBAF inh: 49*; Wnt act: 39*; A3G deaminase: -7; MITF TRPM1 HTS: 51

What do the screens show for `CCCOc1ccc(-c2nnn(CC(=O)N3CCC(C)CC3)n2)cc1`?
PHOSPHO1 inh: 19; A3A deaminase: -3; esBAF inh: 15; A3G deaminase: -7; MITF TRPM1 HTS: 3

Results for O=C(c1ccc(-c2ccccc2)cc1)N1CCN(c2ccccc2)CC1 ?
PHOSPHO1 inh: 5; A3A deaminase: -1; esBAF inh: 51*; Wnt act: 12; A3G deaminase: -2; MITF TRPM1 HTS: 73

Results for CCOc1ccc(C2C=C(c3ccccc3)Nc3nnnn32)cc1 (stereo unspecified) ?
PHOSPHO1 inh: 1; A3A deaminase: -1; esBAF inh: 51*; Wnt act: 43*; A3G deaminase: -1

What do the screens show for `Cc1ccc([C@H]2C[C@H](O)[C@@H](n3cc(C4CC4)nn3)CN2Cc2cccs2)cc1`?
esBAF inh: 47*; Wnt act: 1

Results for COc1ccccc1CN1[C@H](CO)[C@@H]2c3ccccc3N(C(=O)c3ccncc3)C[C@@H]21 ?
esBAF inh: 2

Results for CCCNC(=O)Nc1ccc2c(c1)C(=O)N(C)C[C@H](OC)[C@@H](C)CN(Cc1ccc(-c3ccccn3)cc1)[C@H](C)CO2 ?
esBAF inh: 42*

Results for CCC(=O)Nc1ccc(OCc2nc3ccccc3s2)cc1 ?
PHOSPHO1 inh: 50; A3A deaminase: -3; Wnt act: 41*; A3G deaminase: 12; MITF TRPM1 HTS: 5

What do the screens show for `COc1cccc(/C=C2\SC(N3CCC(C)CC3)=NC2=O)c1OC`?
PHOSPHO1 inh: 9; A3A deaminase: 1; esBAF inh: 7; Wnt act: 1; A3G deaminase: 3; MITF TRPM1 HTS: 17

Results for O=c1c(N=Nc2ccccc2)c[nH]n1-c1ccccc1 ?
esBAF inh: 18; Wnt act: 45*

What do the screens show for `N#C[C@@H]1[C@@H](c2ccc(-c3ccccc3F)cc2)[C@H](CO)N1C(=O)C1CCOCC1`?
esBAF inh: -5

How did O=C(Cc1cccs1)NNC(=S)NCc1ccc(Cl)cc1 do in these assays?
PHOSPHO1 inh: 100*; A3A deaminase: -2; esBAF inh: 0; A3G deaminase: -4; MITF TRPM1 HTS: 16

Results for CC(C)C#Cc1ccc2c(c1)O[C@H](CN(C)C(=O)c1cccc(F)c1)[C@H](C)CN([C@H](C)CO)S2(=O)=O ?
esBAF inh: -6

What do the screens show for `CCC(=O)N1C[C@H](C)[C@@H](OC)CN(C)C(=O)c2cc(NC(=O)c3cc(C)on3)ccc2OC[C@H]1C`?
esBAF inh: 2

What do the screens show for `CCCN1CCC(=O)N([C@H](CSc2ccc(C)cc2)CC(C)C)CC1`?
PHOSPHO1 inh: 25; A3A deaminase: 3; esBAF inh: 46*; Wnt act: 30; A3G deaminase: 2; MITF TRPM1 HTS: 98*

What do the screens show for `COCCNC(=O)[C@@H]1[C@@H](CO)[C@@H]2Cn3c(ccc(-c4ccccc4)c3=O)[C@H]1N2C(=O)NC(C)C`?
esBAF inh: 3

What do the screens show for `CC(=O)Nc1nc(=S)n(-c2ccccc2)[nH]1`?
PHOSPHO1 inh: 96*; A3A deaminase: -4; esBAF inh: -8; A3G deaminase: 32; MITF TRPM1 HTS: -1

How did Cc1ccc(/C=c2/sc3nnc(-c4ccccc4Cl)n3c2=O)o1 do in these assays?
PHOSPHO1 inh: 92*; A3A deaminase: 11; esBAF inh: 10; Wnt act: 1; A3G deaminase: 5; MITF TRPM1 HTS: -3
